Screening results from PubChem BioAssay.
LYPLA2 counter: LYPLA2 (human) inhibition in PME1 counter-screen. O95372. recombinant LYPLA2, FP-Rh probe fluorescence polarization. inhibition, % at 5.9 µM. 0.38% of 320,000 active. AID 2177;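 active = inhibition above the screen-wide mean plus 3 SD, limit set per campaign, cut at about 26% in these data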;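 also: 0% = LYPLA2 with DMSO and 100% = wells lacking LYPLA2 enzyme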
PME-1 primary: PME-1 (human) inhibition. inhibition, % at 5.9 µM. AID 2130. 0.53% of 320,000 active. recombinant PME-1, FP-Rh probe fluorescence polarization. Q9Y570;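 active = inhibition above the campaign mean of all compounds plus 3 SD, cut at about 26% in these data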;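 also: competitive labeling of PME-1 active site by serine hydrolase directed probe; 0% = PME-1 with DMSO and 100% = wells lacking PME-1 enzyme; inhibitors block probe labeling so polarization falls and inhibition rises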
Fam108B counter: counter-screen for RBBP9 inhibitors: inhibitors of mouse Fam108B | recombinant Fam108B, FP-Rh probe fluorescence polarization | inhibition, % at 9.51 µM | 0.33% of 300,000 active | AID 1947;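 active = inhibition above the screen mean inhibition plus 3 SD, computed separately per campaign, cut at about 18% in these data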;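 also: inhibitors lower polarization as less probe binds the enzyme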
PAD4 FP inh: PAD4 (human) enzyme inhibition. AID 485272. inhibition, % at 6.36 µM. 0.41% of 330,000 active. recombinant PAD4, RCA probe fluorescence polarization. Q9UM07;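 active = percent inhibition above a cutoff equal to the mean of all tested compounds plus 3 SD, cut at about 15% in these data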;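 also: 0% = PAD4 with RCA probe and DMSO and 100% = probe without PAD4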
Target sequence (Q9UM07 whole entry, looked up): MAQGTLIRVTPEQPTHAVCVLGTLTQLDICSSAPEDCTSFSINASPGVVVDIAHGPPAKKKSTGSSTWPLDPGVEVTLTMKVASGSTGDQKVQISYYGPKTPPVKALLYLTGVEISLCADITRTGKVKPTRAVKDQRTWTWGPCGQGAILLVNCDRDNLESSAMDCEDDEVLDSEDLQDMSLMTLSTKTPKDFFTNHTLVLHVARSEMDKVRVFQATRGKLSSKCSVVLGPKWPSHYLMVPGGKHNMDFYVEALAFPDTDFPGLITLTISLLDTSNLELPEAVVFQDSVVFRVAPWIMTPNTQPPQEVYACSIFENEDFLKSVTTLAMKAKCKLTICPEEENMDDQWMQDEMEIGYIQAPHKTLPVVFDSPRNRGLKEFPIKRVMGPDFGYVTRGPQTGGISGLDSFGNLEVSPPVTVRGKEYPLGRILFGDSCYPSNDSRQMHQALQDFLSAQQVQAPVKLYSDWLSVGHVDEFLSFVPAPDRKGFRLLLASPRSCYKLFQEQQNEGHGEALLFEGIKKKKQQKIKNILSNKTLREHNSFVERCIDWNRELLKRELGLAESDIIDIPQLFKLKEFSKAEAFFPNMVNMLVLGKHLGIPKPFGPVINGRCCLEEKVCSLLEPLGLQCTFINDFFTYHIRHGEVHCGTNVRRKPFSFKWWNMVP
GSTO1 inh: counter-screen for RBBP9 inhibitors: inhibitors of human GSTO1; P78417; recombinant GSTO1, activity-based probe fluorescence polarization; inhibition, % at 5.96 µM; 1.1% of 300,000 active; AID 1974;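 active = inhibition above the campaign mean inhibition plus 3 SD, cut at about 35% in these data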;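 also: 0% = GSTO1-1 with DMSO and 100% = wells lacking GSTO1-1 enzyme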
LYPLA1 counter: LYPLA1 (human) inhibition in PME1 counter-screen; inhibition, % at 5.9 µM; O75608; recombinant LYPLA1, FP-Rh probe fluorescence polarization; 0.16% of 320,000 active;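 active = inhibition above the mean of all tested compounds plus 3 SD, set per campaign, cut at about 14% in these data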;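 also: inhibitors block serine hydrolase probe labeling of LYPLA1 so polarization falls; 0% = enzyme with DMSO and 100% = wells lacking LYPLA1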
GSTO1 inh conf: confirmation of human GSTO1 inhibitors. AID 2176. recombinant GSTO1, probe fluorescence polarization. inhibition, % at 5.96 µM. 54% of 2,400 active. shares compounds with GSTO1 inh;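 active = inhibition above the primary screen's cutoff, its mean inhibition plus 3 SD, cut at about 35% in these data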;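 also: loss of polarization as inhibitors block binding of rhodamine sulfonate ester activity probe; 0% = GSTO1 with DMSO and 100% = wells lacking GSTO1 enzyme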
LYPLA1 conf: counter-screen for PME1 inhibitors: confirmation of human LYPLA1 inhibitors. shares compounds with LYPLA1 counter. recombinant LYPLA1, FP-Rh probe fluorescence polarization. inhibition, % at 5.9 µM. 69% of 480 active;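 active = mean inhibition across replicates above the hit cutoff set in the primary screen, cut at about 15% in these data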;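 also: loss of FP-Rh probe labeling of LYPLA1 seen as lower polarization; 0% = LYPLA1 with DMSO and 100% = wells lacking LYPLA1 enzyme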
PAD4 confirm: confirmation of human PAD4 inhibitors; shares compounds with PAD4 FP inh; recombinant PAD4, RCA probe fluorescence polarization; inhibition, % at 6.36 µM; 28% of 1,200 active;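 active = mean inhibition across replicates above the hit cutoff set by the earlier primary screen, cut at about 15% in these data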;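 also: inhibitors block active-site labeling by the probe so polarization falls; 0% = PAD4 with probe and DMSO and 100% = probe without PAD4 enzyme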
Active calls of the source: *; . = no result given. Sampled rows, rich in hits. Any-hit rate of the full collection: about 1.8%.

SMILES	LYPLA2 counter	PME-1 primary	Fam108B counter	PAD4 FP inh	GSTO1 inh	LYPLA1 counter	LYPLA1 conf	others
Cc1ccc(N(CC(=O)Nc2ccc(C)cn2)S(=O)(=O)c2c(C)nn(C)c2C)cc1	16	6	16	49*	36*	16*	2	PAD4 confirm=-6
O=C(O)CC1S/C(=N/N=C/c2ccc(-c3ccccc3[N+](=O)[O-])o2)NC1=O (stereo unspecified)	2	-2	6	20*	62*	0	.	GSTO1 inh conf=9;PAD4 confirm=-2
CCCCN(C)C1=CC2=CC(=C(C#N)C#N)CCC2CC1 (stereo unspecified)	12	42*	6	46*	2	32*	8	PAD4 confirm=21*
COc1ccccc1C1c2ccc3ccccc3c2Oc2ncn(CCCO)c(=N)c21 (stereo unspecified)	-8	-4	-5	-7	-12	-3	.
CC1=NN(c2ccccc2)C(=O)/C1=C\c1cn(CCC#N)nc1-c1ccc(Cl)cc1	1	-4	0	19*	53*	-1	.	GSTO1 inh conf=10;PAD4 confirm=6
COCCn1c(=NC(=O)c2ccc(S(=O)(=O)N3CCOCC3)cc2)sc2cc(S(N)(=O)=O)ccc21	15	12	-4	4	-3	17*	27*
Cc1sc2ccc3sccc3c2[n+]1C	2	-8	-2	17*	4	-2	.	PAD4 confirm=14
Nc1nc(-c2cccs2)cs1	-1	1	-2	19*	67*	-1	.	GSTO1 inh conf=13;PAD4 confirm=5
CC1=NN(c2ccc(C)cc2C)C(=O)C1C(c1ccccc1O)C1C(=O)N(c2ccc(C)cc2C)N=C1C (stereo unspecified)	5	0	-2	45*	56*	-1	.	GSTO1 inh conf=10;PAD4 confirm=-16
O=C(COC(=O)c1cccs1)Nc1cccc(S(=O)(=O)N2CCCCC2)c1	.	.	.	-2	.	.	.
Cc1cc(C)c2c(N)c(C(=O)Nc3nccs3)sc2n1	0	6	2	-1	-2	17*	11
COc1ccc(CC(=O)Nc2ccc(S(=O)(=O)N3CCC(C)CC3)cc2)c(OC)c1	-3	-5	.	-2	.	17*	-5
CCN(CC)c1cccc(OC2=NS(=O)(=O)c3ccccc32)c1	16	11	6	65*	17	15*	0	PAD4 confirm=-4
C(#Cc1c(-c2ccsc2)sc2ccccc12)c1ccsc1	.	.	.	1	.	.	.
Cc1cccc(CN2CCN(CCCc3ccccc3)CC2)c1	13	2	3	-2	7	7	.
COc1ccc(C(=O)Oc2cccc(Nc3ncnc4ccccc34)c2)cc1OC	6	-7	-4	-2	-7	16*	15*
COc1ccc(-n2c(C)c([N+](=O)[O-])c3ccc(O)c(CN4CCCCC4)c32)cc1	25	19	3	0	10	54*	65*
CCOc1ccc(NC(=O)CN2C(=O)COc3ccc(Cl)cc32)cc1	-2	2	-1	-1	5	0	.
CC1(OC(=O)c2ccco2)C(=O)C=C2C=C(C3CC3)OC=C2C1=O (stereo unspecified)	23	20	14	20*	30	21*	15*	PAD4 confirm=11
COc1ccc(C(C(=O)NC(C)(C)C)N(C(=O)CCC(=O)Nc2cc(C)on2)c2ccccc2F)cc1 (stereo unspecified)	2	2	0	2	3	15*	1
COC(=O)[C@@]12CCCN1[C@H](c1ccc(-c3ccc4c(c3)OCO4)cc1)[C@H]1C(=O)N(C)C(=O)[C@H]12	.	.	.	1	.	.	.
O=C(Nc1cc(Cl)ccc1-n1cncn1)c1ccc([N+](=O)[O-])s1	0	12	10	-4	14	0	.
NC(=O)CC[C@H](NC(=O)c1ccc(F)cc1)C(=O)OCC(=O)NCc1ccc2c(c1)OCO2	.	.	.	-6	.	.	.
CCOc1cc(C(=O)Nc2cc(C(=O)OC)ccc2C)ccc1OCC(=O)N1CCOCC1	2	-2	.	-4	.	3	.
COC(=O)c1cnn(-c2ccccc2)c1/C=N/NC(=S)Nc1ccccc1	1	-11	0	-4	6	-2	.
SMILES	LYPLA2 counter	PME-1 primary	Fam108B counter	PAD4 FP inh	GSTO1 inh	LYPLA1 counter	LYPLA1 conf	others
CC1=CC(C)(C)N2C(=O)C3(SCC(=O)N3c3ccc(O)cc3)c3cc(C)cc1c32 (stereo unspecified)	-3	0	4	-6	-7	-1	.
COc1cc(NC(=O)C2CCC(CNc3c(N4CCCCC4)c(=O)c3=O)CC2)cc(OC)c1 (stereo unspecified)	6	2	0	4	7	24*	31*
Cc1nc(S/C(=C/c2ccc(-c3ccc(C(=O)O)cc3)o2)C(=O)O)n[nH]1	-4	-5	3	-4	-38	-3	.
COC(=O)c1cc(S(=O)(=O)N2CCOCC2)c(Cl)cc1N1CCOCC1	1	-1	-2	-4	2	0	.
COc1ccc(C(=O)OCC(=O)c2c(N)n(C)c(=O)n(C)c2=O)cc1OC	3	-8	-1	0	0	1	.
CCOC(=O)N1CCN(S(=O)(=O)N2CCCC(C(=O)NC(C)c3ccccc3)C2)CC1 (stereo unspecified)	8	1	2	-4	4	6	.
CCn1cnc2sc(C(=O)Nc3ccccc3OC)c(C)c2c1=O	0	0	-2	-3	5	1	.
O=C1/C(=C/c2ccc([N+](=O)[O-])cc2)CCC1C1CCCC1 (stereo unspecified)	3	4	2	1	5	0	.
O=c1[nH]c(O)c(/C=C2\C=Nc3ccc(Br)cc32)[nH]1	8	17	2	-4	2	36*	40*
C=CCSc1nc(N)c(C#N)c(-c2ccccc2)c1C#N	8	-7	1	-2	2	14*	12
COc1cc(-c2csc(NC3CCCCC3)n2)cc(OC)c1OC	0	-3	1	1	5	-4	.
C#CCOc1ccc(/C=C2/C(=O)N(c3cccc(C(=O)O)c3)N=C2C)cc1OC	-4	3	2	39*	70*	0	.	GSTO1 inh conf=8;PAD4 confirm=3
Nc1ccc(N2CCOCC2)c2nonc12	70*	25	9	81*	86*	70*	1	PAD4 confirm=-8
